# Source: article PMC11062922 (Nature Chemical Biology, 2023)
# Like-named read-outs stand apart in the source and are kept apart here.
# Experiments:
# PKN1 = settings: read-out: apparent Kd, n = 1
# PLK4 = settings: read-out: apparent Kd, n = 1
substance,measurement,setting,value
Lestaurtinib,potency estimated from few doses,"PKN1; compound concentrations:100 nM and 1000 nM (sheet 'Lestaurtinib' of Supplementary Table 1),run:Lestaurtinib_02624_R2,Plate:MR020",430 nM
same,potency estimated from few doses,"PKN1; compound concentrations:100 nM and 1000 nM (sheet 'Lestaurtinib' of Supplementary Table 1),run:Lestaurtinib_02624_R3,Plate:MR020",513 nM
same,potency estimated from few doses,"PKN1; compound concentrations:100 nM and 1000 nM (sheet 'Lestaurtinib' of Supplementary Table 1),run:Lestaurtinib_02724_R1,Plate:MR021",487 nM
same,potency estimated from few doses,"PKN1; compound concentrations:100 nM and 1000 nM (sheet 'Lestaurtinib' of Supplementary Table 1),run:Lestaurtinib_02724_R2,Plate:MR021",386 nM
same,potency estimated from few doses,"PKN1; compound concentrations:100 nM and 1000 nM (sheet 'Lestaurtinib' of Supplementary Table 1),run:Lestaurtinib_02741_R3,Plate:MR023",518 nM
same,potency estimated from few doses,"PKN1; compound concentrations:100 nM and 1000 nM (sheet 'Lestaurtinib' of Supplementary Table 1),run:Lestaurtinib_02748_R1,Plate:MR024",418 nM
same,potency estimated from few doses,"PKN1; compound concentrations:100 nM and 1000 nM (sheet 'Lestaurtinib' of Supplementary Table 1),run:Lestaurtinib_02748_R2,Plate:MR024",511 nM
same,potency estimated from few doses,"PKN1; compound concentrations:100 nM and 1000 nM (sheet 'Lestaurtinib' of Supplementary Table 1),run:Lestaurtinib_02748_R3,Plate:MR024",440 nM
same,potency estimated from few doses,"PKN1; compound concentrations:100 nM and 1000 nM (sheet 'Lestaurtinib' of Supplementary Table 1),run:Lestaurtinib_02752_R1,Plate:MR025",489 nM
same,potency estimated from few doses,"PKN1; compound concentrations:100 nM and 1000 nM (sheet 'Lestaurtinib' of Supplementary Table 1),run:Lestaurtinib_02752_R2,Plate:MR025",414 nM
same,potency estimated from few doses,"PKN1; compound concentrations:100 nM and 1000 nM (sheet 'Lestaurtinib' of Supplementary Table 1),run:Lestaurtinib_02752_R3,Plate:MR025",448 nM
same,potency estimated from few doses,"PKN1; compound concentrations:100 nM and 1000 nM (sheet 'Lestaurtinib' of Supplementary Table 1),run:Lestaurtinib_02765_R1,Plate:MR026",524 nM
same,potency estimated from few doses,"PKN1; compound concentrations:100 nM and 1000 nM (sheet 'Lestaurtinib' of Supplementary Table 1),run:Lestaurtinib_02765_R3,Plate:MR026",568 nM
same,potency estimated from few doses,"PKN1; compound concentrations:100 nM and 1000 nM (sheet 'Lestaurtinib' of Supplementary Table 1),run:Lestaurtinib_02766_R1,Plate:MR027",532 nM
same,potency estimated from few doses,"PKN1; compound concentrations:100 nM and 1000 nM (sheet 'Lestaurtinib' of Supplementary Table 1),run:Lestaurtinib_02766_R2,Plate:MR027",582 nM
same,potency estimated from few doses,"PKN1; compound concentrations:100 nM and 1000 nM (sheet 'Lestaurtinib' of Supplementary Table 1),run:Lestaurtinib_02766_R3,Plate:MR027",483 nM
same,potency estimated from few doses,"PKN1; compound concentrations:100 nM and 1000 nM (sheet 'Lestaurtinib' of Supplementary Table 1),run:Lestaurtinib_02768_R1,Plate:MR028",403 nM
same,potency estimated from few doses,"PKN1; compound concentrations:100 nM and 1000 nM (sheet 'Lestaurtinib' of Supplementary Table 1),run:Lestaurtinib_02768_R2,Plate:MR028",488 nM
same,potency estimated from few doses,"PKN1; compound concentrations:100 nM and 1000 nM (sheet 'Lestaurtinib' of Supplementary Table 1),run:Lestaurtinib_02768_R3,Plate:MR028",424 nM
same,potency estimated from few doses,"PKN1; compound concentrations:100 nM and 1000 nM (sheet 'Lestaurtinib' of Supplementary Table 1),run:Lestaurtinib_02795_R1,Plate:MR022",453 nM
same,potency estimated from few doses,"PKN1; compound concentrations:100 nM and 1000 nM (sheet 'Lestaurtinib' of Supplementary Table 1),run:Lestaurtinib_02795_R2,Plate:MR022",443 nM
same,potency estimated from few doses,"PKN1; compound concentrations:100 nM and 1000 nM (sheet 'Lestaurtinib' of Supplementary Table 1),run:Lestaurtinib_02795_R3,Plate:MR022",422 nM
same,potency estimated from few doses,"PKN1; compound concentrations:100 nM and 1000 nM (sheet 'Lestaurtinib' of Supplementary Table 1),run:Lestaurtinib_02802_R1,Plate:MR029",473 nM
same,potency estimated from few doses,"PKN1; compound concentrations:100 nM and 1000 nM (sheet 'Lestaurtinib' of Supplementary Table 1),run:Lestaurtinib_02802_R2,Plate:MR029",433 nM
same,potency estimated from few doses,"PKN1; compound concentrations:100 nM and 1000 nM (sheet 'Lestaurtinib' of Supplementary Table 1),run:Lestaurtinib_02802_R3,Plate:MR029",181 nM
same,potency estimated from few doses,"PKN1; compound concentrations:100 nM and 1000 nM (sheet 'Lestaurtinib' of Supplementary Table 1),run:Lestaurtinib_03172_R1,Plate:MR031",435 nM
same,potency estimated from few doses,"PKN1; compound concentrations:100 nM and 1000 nM (sheet 'Lestaurtinib' of Supplementary Table 1),run:Lestaurtinib_03172_R3,Plate:MR031",358 nM
same,potency estimated from few doses,"PKN1; compound concentrations:100 nM and 1000 nM (sheet 'Lestaurtinib' of Supplementary Table 1),run:Lestaurtinib_03252_R2,Plate:MR032",94.9 nM
same,potency estimated from few doses,"PKN1; compound concentrations:100 nM and 1000 nM (sheet 'Lestaurtinib' of Supplementary Table 1),run:Lestaurtinib_03260_R1,Plate:MR033",514 nM
same,potency estimated from few doses,"PKN1; compound concentrations:100 nM and 1000 nM (sheet 'Lestaurtinib' of Supplementary Table 1),run:Lestaurtinib_03260_R2,Plate:MR033",559 nM
same,potency estimated from few doses,"PKN1; compound concentrations:100 nM and 1000 nM (sheet 'Lestaurtinib' of Supplementary Table 1),run:Lestaurtinib_03260_R3,Plate:MR033",518 nM
same,potency estimated from few doses,"PLK4; compound concentrations:100 nM and 1000 nM (sheet 'Lestaurtinib' of Supplementary Table 1),run:Lestaurtinib_02339_R1,Plate:MR001",80.5 nM
same,potency estimated from few doses,"PLK4; compound concentrations:100 nM and 1000 nM (sheet 'Lestaurtinib' of Supplementary Table 1),run:Lestaurtinib_02339_R2,Plate:MR001",64.4 nM
same,potency estimated from few doses,"PLK4; compound concentrations:100 nM and 1000 nM (sheet 'Lestaurtinib' of Supplementary Table 1),run:Lestaurtinib_02339_R3,Plate:MR001",51.7 nM
same,potency estimated from few doses,"PLK4; compound concentrations:100 nM and 1000 nM (sheet 'Lestaurtinib' of Supplementary Table 1),run:Lestaurtinib_02364_R2,Plate:MR002",202 nM
same,potency estimated from few doses,"PLK4; compound concentrations:100 nM and 1000 nM (sheet 'Lestaurtinib' of Supplementary Table 1),run:Lestaurtinib_02367_R1,Plate:MR003",62.3 nM
same,potency estimated from few doses,"PLK4; compound concentrations:100 nM and 1000 nM (sheet 'Lestaurtinib' of Supplementary Table 1),run:Lestaurtinib_02367_R2,Plate:MR003",75.5 nM
same,potency estimated from few doses,"PLK4; compound concentrations:100 nM and 1000 nM (sheet 'Lestaurtinib' of Supplementary Table 1),run:Lestaurtinib_02381_R1,Plate:MR004",71 nM
same,potency estimated from few doses,"PLK4; compound concentrations:100 nM and 1000 nM (sheet 'Lestaurtinib' of Supplementary Table 1),run:Lestaurtinib_02381_R2,Plate:MR004",73.6 nM
same,potency estimated from few doses,"PLK4; compound concentrations:100 nM and 1000 nM (sheet 'Lestaurtinib' of Supplementary Table 1),run:Lestaurtinib_02381_R3,Plate:MR004",93.7 nM
same,potency estimated from few doses,"PLK4; compound concentrations:100 nM and 1000 nM (sheet 'Lestaurtinib' of Supplementary Table 1),run:Lestaurtinib_02407_R1,Plate:MR005",45.6 nM
same,potency estimated from few doses,"PLK4; compound concentrations:100 nM and 1000 nM (sheet 'Lestaurtinib' of Supplementary Table 1),run:Lestaurtinib_02407_R2,Plate:MR005",39.3 nM
same,potency estimated from few doses,"PLK4; compound concentrations:100 nM and 1000 nM (sheet 'Lestaurtinib' of Supplementary Table 1),run:Lestaurtinib_02407_R3,Plate:MR005",47.3 nM
